This is a sample that favours compounds with a hit; in the whole collection about 3.5% have one here.
Pf apPOL inh: Pf-apPOL DNA polymerase inhibition. 210,000 tested, 0.25% active. Recombinant Pf-apPOL, molecular beacon fluorescence, 1.5 h. inhibition, % at 10 µM
mHTT CaM bind: inhibitors of human mutant huntingtin-calmodulin interaction; P42858; AlphaScreen His-mHTT/GST-CaM binding, luminescence; inhibition, % at 15 µM; 190,000 tested, 3.6% active; AID 1671202;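 also: 0% = both proteins with DMSO and 100% = one protein alone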
Active calls of the source: *; . = no result shown. Rule as the data show it: active = inhibition above about 50%; inactive = the rest.

SMILES	Pf apPOL inh	mHTT CaM bind
Cc1ccc(NC(=O)N2CCn3cccc3C2Cc2ccccc2)cc1F (centres undefined)	3	4
O=C(Nc1cccc(F)c1)N1CCC2(CC1)Nc1cc(F)ccc1-n1cccc12	-1	87*
O=C1N(Cc2c(F)cccc2Cl)c2ccccc2C12OCCCO2	-6	-10
Cn1nc(C(=O)NCc2ccccc2)c2c1CCN(C(=O)c1cccs1)C2	-14	4
O=C(Nc1cccc(F)c1)C1CCCN(C(=O)c2ccccc2F)C1 (centres undefined)	-8	30
Cc1ccc2nc(NC(=O)c3cc([N+](=O)[O-])ccc3Cl)sc2c1	-3	-2
COc1ccccc1CC(=O)Nc1ccc(OC)c(OC)c1	-9	0
Cc1cccc(C2=NN(c3ccccc3)[C@H](CO)[C@H]2c2ccccc2)c1	-3	87*
O=C(CNCCN1CCOCC1)Nc1sc2c(c1C(=O)Nc1ccccc1)CCC2	-1	89*
COc1ccc(C2C=C(c3cccc(Br)c3)Nc3ncnn32)c(OC)c1 (centres undefined)	-8	45
CCn1ccc2sc(C)c(C(=O)NCc3cccc(C)c3)c2c1=O	1	16
COc1cccc(C2CC(c3ccc(C)cc3)Nc3ncnn32)c1OC (centres undefined)	-6	14
COc1ccccc1-c1c(C(F)(F)F)oc2cc(OCC=C(C)C)ccc2c1=O	1	-8
Cc1ccc2c(c1)N(c1ccccc1)C=C(C#N)S2(=O)=O	-2	-4
Cc1ccc(Oc2ccc(NS(=O)(=O)c3cc(F)ccc3C)cc2)nn1	-6	-12
CN1c2cc(F)ccc2C(=O)NC12CCN(C(=O)Nc1ccc3c(c1)OCO3)CC2	-4	5
O=C(Nc1ccc(-c2nc3ccccc3s2)c(O)c1)c1ccc(F)cc1	0	-4
COc1ccc(/C=C/c2ccc3c(Cl)ccc(O)c3n2)cc1	-3	79*
Nc1nc2ccccc2n1CCOc1ccc(Br)cc1	-2	73*
CC(C)n1c(=O)c(NCc2ccc(F)c(Cl)c2)nc2ccncc21	-16	87*
Cc1ccc(C)c(NC(NC(=O)c2cc([N+](=O)[O-])cc([N+](=O)[O-])c2)C(Cl)(Cl)Cl)c1 (centres undefined)	2	70*
COc1ccccc1-n1cc2c(c1-c1ccccc1)c(=O)n(C)c(=O)n2C	-8	26
O=C1OC(c2ccc(F)cc2)=C/C1=C\c1cccc(Br)c1	7	1
Brc1cccc(C2C=C(c3cccs3)Nc3ncnn32)c1 (centres undefined)	65*	13
O=C1CSC(c2ccccc2Br)N1c1ccc(Br)cc1 (centres undefined)	-2	-21
SMILES	Pf apPOL inh	mHTT CaM bind
O=C(NCC(c1ccsc1)N1CCCC1)c1ccccc1Cl (centres undefined)	-9	-4
CCn1c(N2CCC(C(=O)Nc3cc(OC)c(OC)c(OC)c3)CC2)cc(=O)n(C)c1=O	2	62*
CC(C)C(=O)N1CCCC(c2ccnc(Nc3ccccc3)n2)C1 (centres undefined)	-4	34
CC(=NCc1cccnc1)c1ccccc1O	-2	.
Cc1ccc(C=C2Oc3c(ccc4c3CN(Cc3ccccn3)CO4)C2=O)o1	4	100*
CC(=O)NCc1csc(C2CCCN(S(=O)(=O)C(C)C)C2)n1 (centres undefined)	-5	-2
CCc1ccccc1NC(=O)CN(c1cc(C(F)(F)F)ccc1Cl)S(C)(=O)=O	-5	-6
CCCCN(C)S(=O)(=O)c1ccc(C(=O)Nc2nc(-c3ccccn3)cs2)cc1	2	86*
Cc1cc(C(=O)Nc2nnc(C(C)(C)C)s2)ccc1[N+](=O)[O-]	-11	1
O=S(=O)(NC1CCCC1)c1ccc(Br)cc1	.	-10
COc1ccc(NC(=O)N2CCC3(CC2)Nc2ccccc2-n2cccc23)c(OC)c1	6	64*
O=[N+]([O-])c1cc([N+](=O)[O-])c(-n2ccnc2)nc1-n1ccnc1	-1	4
COc1ccc(-c2noc(-c3cccc(OC)c3)n2)cc1	-7	-28
COc1ccc2c(c1)CN(c1ccc(C)c(Cl)c1)CO2	-4	77*
COc1ccc(C(=O)N2CCN(c3cccc(Cl)c3)CC2)cc1	-1	6
O=c1[nH]c(CNC2CC2)nc2sc3c(c12)CCN(Cc1ccccc1)C3	3	28
CC(=O)Nc1ccc(S(=O)(=O)NCCSCc2c(F)cccc2Cl)cc1	-4	4
Cc1cccc(Nc2nc(C)c(C(=O)N3CCN(c4ccccc4)CC3)s2)n1	-4	48
O=C(c1ccc(OCC2CCCN(C(=O)C3CCCCC3)C2)cc1)N1CCCCC1 (centres undefined)	-5	16
CC(C)C1C(=O)N(Cc2cn(Cc3ccco3)nn2)CCS(=O)(=O)N1Cc1ccc(-c2ccc(Cl)cc2)cc1 (centres undefined)	-14	50
O=C(CN1CCOCC1)Nc1sc2c(c1C(=O)Nc1ccc(Cl)cc1)CCC2	0	0
CC(C)Cc1nc(SCC(=O)c2ccc(Br)cc2)n[nH]1	-1	-7
